From PubChem
Only some compounds are listed: those with a hit (about 6.5% of all), similar ones and a draw of the others.
Spn DPM-DC inh – S. pneumoniae DPM-DC inhibitors, primary screen, biochemical, PK/LDH-coupled NADH fluorescence; diphosphomevalonate decarboxylase (Streptococcus pneumoniae D39); purified DPM-DC; calls only at 10 µM; 0.49% of 65,000 active;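 active = the 320 compounds with the highest percent inhibition in the single-dose primary screen, excluding strongly autofluorescent ones, cut at about 32% in these data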;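 note: kinetic rate of NADH fluorescence loss reporting ADP formed by the decarboxylase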
PMK inhibit – S. pneumoniae PMK inhibitors, primary screen, biochemical, mevalonate pathway, pilot trial included. 0.49% of 65,000 active. inhibition, % at 10 µM. phosphomevalonate kinase (Streptococcus pneumoniae D39). AID 539, 2006. purified PMK, PK/LDH-coupled NADH absorbance 340 nm;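 active = top-ranked compounds by inhibition in the single 10 µM screen, taking a fixed number of the strongest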
Abs 340nm – compound light absorbance at 340 nm, profiling panel, artefact control, biochemical, MLSMR library, data from PS, PMK, MK assays; compound absorbance at 340 nm, fold over control; fold change at 10 µM; 65,000 tested, under 10 active; AID 708, 2007;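 active = at 10 µM dose, initial 340 nm absorbance at least 2 fold that of control wells; inactive = change under 2 fold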;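 note: initial absorbance extrapolated from kinetic A340 decline of NADH oxidation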
NADH enzymes – inhibitors of PK/LDH coupling enzymes, profiling panel, artefact control, biochemical, MLSMR library | coupled PK/LDH NADH assays, four targets | IC50, µM (highest dose often 10 µM) | 0.02% of 65,000 active;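 active = single-dose screening hits from any of four coupled enzyme assays that gave an IC50 when retested across doses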;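 note: the DPM-DC format reads NADH fluorescence rather than 340 nm absorbance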
Spn MK inh – S. pneumoniae MK inhibitors, primary screen, biochemical, PK/LDH-coupled NADH absorbance; purified MK, PK/LDH-coupled NADH absorbance 340 nm; inhibition, % at 10 µM; 0.48% of 65,000 active;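 active = ranked among the strongest by inhibition in the single 10 µM screen, a fixed top-ranked set picked for dose follow-up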
Fluor 339 460 – intrinsic fluorescence of library compounds, ex339/em460 – biochemical, MLSMR library, data from DPM-DC assay, artefact control, profiling panel | compound autofluorescence, ex339/em460 nm, NADH buffer; hits give high values; 1 = no-compound wells, NADH background | fluorescence fold increase at 10 µM | 5.5% of 65,000 active | AID 709, 2007;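 active = at 10 µM, mean starting fluorescence two-fold or more over control wells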;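 note: signal is the first read of a kinetic run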
Hits are given with their value; - = inactive; . = no result given; + = active, no number.

SMILES | Spn DPM-DC inh | PMK inhibit | Abs 340nm | NADH enzymes | Spn MK inh | Fluor 339 460
Cc1ccc2[nH]c(=O)c(CN(CC3CCCO3)C(=O)c3ccco3)cc2c1 (stereo unspecified) | - | - | - | - | - | -
CC(C)CC(=O)NCC(C)NC(=O)CC(C)C (stereo unspecified) | + | - | - | - | - | -
Cn1nc(-c2ccc(Cl)cc2)c2cc(C(=O)NCC3CCCO3)sc21 (stereo unspecified) | . | - | - | - | - | 2.14
COC(=O)c1ccc(COc2ccc3c(C)c(C)c(=O)oc3c2C)o1 | - | - | - | - | - | 2
CN(CCC#N)CC(=O)Nc1ccc(NC(=O)CN(C)CCC#N)cc1 | - | - | - | - | - | -
COc1cccc(CNCc2ccccn2)c1OC | - | - | - | - | 53 | -
C#Cc1ccc(C(=O)Nc2cc(C(N)=O)ccc2N2CCOCC2)cc1 | - | - | - | - | - | -
CCOCCOCN(C#N)c1nc(OC)nc(N(C)C)n1 | - | - | - | - | - | -
CCc1cc(C(=O)Nc2ccccc2)cs1 | - | - | - | - | - | -
Cc1nn(Cc2ccccc2)c2c1C(c1ccco1)C(C#N)=C(N)O2 (stereo unspecified) | - | - | - | - | - | -
CN(C)CC(C)(C)CNC(=O)C1CCN(Cc2ccccc2O)CC1 | - | - | - | - | - | -
Cc1nc2sc(C#N)c(N)c2c2c1CCCC2 | . | - | - | - | - | 2.5
CC1=C(C(=O)OCC(C)C)C23C(=O)c4ccccc4C2(O1)OC(N)=C3C#N (stereo unspecified) | - | - | - | - | . | -
COc1ccc(CCn2c(N)c(S(=O)(=O)c3cccs3)c3nc4ccccc4nc32)cc1OC | + | - | - | - | - | -
CN(C)c1oc(-c2ccc(OCc3ccc(Cl)cc3)cc2)nc1C#N | - | - | - | - | - | 3.29
CN(C=O)CP(=O)(O)CCN1CCCC1=O | - | - | - | - | - | -
COc1cccc(CNc2nc3nc(C)c(Cl)c(C)n3n2)c1 | . | - | - | - | - | 2.3
CN(C)c1ccc(-c2nn3c(-c4ccncc4)nnc3s2)cc1 | - | - | - | - | - | -
N#Cc1nc(COc2ccccc2)oc1NCCN1CCOCC1 | - | - | - | - | - | -
CCN1CCN(C(c2cc3cc4c(cc3[nH]c2=O)OCO4)c2nnnn2C(C)(C)CC)CC1 (stereo unspecified) | . | - | - | - | - | 4.01
Nc1c(S(=O)(=O)c2ccccc2)c2nc3ccccc3nc2n1/N=C/c1ccco1 | - | - | - | - | - | -
CCCCOC(=O)c1ccc(NC(=O)c2cnc3n(c2=O)CCS3)cc1 | - | - | - | - | - | 2
CCOC(=O)CCc1c(C)nc2cc(-c3ccc(F)cc3)[nH]n2c1=O | - | - | - | - | - | -
CS(=O)(=O)N(CC(=O)NCCC1=CCCCC1)C1CCCCC1 | - | - | - | - | - | -
COc1ccc(-c2cc3nc4c(c(N5CCC6(CC5)OCCO6)n3n2)CCCC4)cc1 | - | - | - | - | - | 2
SMILES | Spn DPM-DC inh | PMK inhibit | Abs 340nm | NADH enzymes | Spn MK inh | Fluor 339 460
Nc1c(S(=O)(=O)c2cccs2)c2nc3ccccc3nc2n1CC1CCCO1 (stereo unspecified) | . | - | - | - | - | 3
COC(=O)c1c(C)nc(C)c2c(=O)oc3ccccc3c12 | - | - | - | - | - | -
CCc1cc(=O)oc2cc(OC(C)C(=O)O)c(Cl)cc12 (stereo unspecified) | - | - | - | - | - | 2.88
COCCn1nnnc1CN(Cc1cccnc1)Cc1cc2cc(OC)ccc2[nH]c1=O | + | - | - | - | - | 2.2
COc1cc(OC)cc(-c2nnc(SCC(=O)Nc3cc(C)on3)o2)c1 | - | - | - | - | - | -
CCCOc1ccc2c3c(c(=O)oc2c1)CCCC3 | . | - | - | - | - | 3.8
O=C1c2ccccc2NC2CCCCC12 (stereo unspecified) | - | - | - | - | - | -
